# Test results published in PubChem BioAssay (EPA / NIEHS).
# Inconclusive results are not listed. Activity calls are given as the source filed them. The calls were made as follows, unless noted: active = hit-call score of the fitted dose curve at least 0.9, where 1 is the maximum; inactive = score below 0.9.
# Columns and labels:
# [1] = ATG_NFI_CIS: Attagene CIS-FACTORIAL HepG2 Assay for human Nuclear Factor I (NFI) (AID 2282989); settings: HepG2 cis-regulatory reporter, NFI response element transcription; actives raise or lower the signal
# Procedure, shortened: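 Read-out: reporter mRNA via RT-PCR plus capillary electrophoresis with fluorescence detection. Transiently transfected HepG2 (endogenous TF activity on cis promoters), 24 h compound exposure; gain or loss of signal fitted against DMSO.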
# [2] = ATG_NF_kB_CIS: Attagene CIS-FACTORIAL HepG2 Assay for human Nuclear Factor Kappa B (NF-kB) (AID 2282991); settings: HepG2 Attagene cis-factorial NF-kB reporter mRNA; actives raise or lower the signal
# Procedure, shortened: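 DMSO served as negative control and baseline for bidirectional curve fitting. Transiently transfected HepG2 cells were dosed for 24 h, then reporter transcripts were measured by RT-PCR with capillary electrophoresis detection.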
# [3] = ATG_NRF2_ARE_CIS: Attagene CIS-FACTORIAL HepG2 Assay for human Nuclear Factor Erythroid 2 Related Factor 2 (NFR2) response to Antioxidant Response Elements (ARE) (AID 2282992); settings: HepG2 Attagene ARE/NRF2 reporter, transcription factor activity; actives raise or lower the signal;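 as to AC50: reporter mRNA level measured by RT-PCR and capillary electrophoresis fluorescence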
# Procedure, shortened: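 Endogenous transcription factor activity in human liver HepG2 cells is tracked via a cis-element-driven reporter within a multiplexed set. mRNA induction is read by RT-PCR and capillary electrophoresis after 24 h, with DMSO as baseline.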
# [4] = ATG_Oct_MLP_CIS: Attagene CIS-FACTORIAL HepG2 Assay for human Octamer-Binding Transcription Factor (Oct) (AID 2282993); settings: HepG2 Attagene cis-factorial Oct reporter, mRNA; actives raise or lower the signal
# Procedure, shortened: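 Read-out: reporter mRNA via RT-PCR plus capillary electrophoresis of 6-FAM-labelled fragments. Transiently transfected HepG2, 24 h exposure, endogenous TF activity on cis elements. Gain or loss of signal fitted relative to DMSO.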
# [5] = molecular target: Cellular tumor antigen p53 (Homo sapiens) (UniProt P04637); experiment: ATG_p53_CIS: Attagene CIS-FACTORIAL HepG2 Assay for human p53 Transcription Factor (AID 2282994); settings: HepG2 p53 cis-element reporter, Attagene mRNA; actives raise or lower the signal
# Chain of Cellular tumor antigen p53 (Homo sapiens) (P04637 whole entry, looked up, the tested form may be a part): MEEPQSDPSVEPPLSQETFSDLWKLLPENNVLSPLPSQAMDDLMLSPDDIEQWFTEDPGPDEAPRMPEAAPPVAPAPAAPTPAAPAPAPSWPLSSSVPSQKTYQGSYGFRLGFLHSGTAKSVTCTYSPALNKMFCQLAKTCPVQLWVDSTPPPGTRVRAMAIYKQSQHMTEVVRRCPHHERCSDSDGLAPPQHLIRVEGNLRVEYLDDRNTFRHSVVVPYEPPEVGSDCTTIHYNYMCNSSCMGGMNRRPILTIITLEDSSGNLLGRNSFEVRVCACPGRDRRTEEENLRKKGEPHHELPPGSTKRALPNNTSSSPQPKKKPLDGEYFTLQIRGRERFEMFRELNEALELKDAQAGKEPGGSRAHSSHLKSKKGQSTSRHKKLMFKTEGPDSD
# Procedure, shortened: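 Steps: transfect HepG2 with multiplexed cis reporter constructs; dose chemicals 24 h; extract RNA, reverse-transcribe, PCR-amplify reporter sequences; FAM-label, HpaI-digest, resolve fragments by CE. Activity fitted both directions relative to DMSO.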
# [6] = molecular target: human Peroxisome Proliferator-activated Receptor alpha (PPARa), PPARA (gene 5465) (UniProt Q07869); experiment: ATG_PPARa_TRANS: Attagene TRANS-FACTORIAL HepG2 Assay for human Peroxisome Proliferator-activated Receptor alpha (PPARa) (AID 2283001; active = hit-call score of the fitted dose curve at least 0.9, where 1 is the maximum)
# Chain of human Peroxisome Proliferator-activated Receptor alpha (PPARa), PPARA (gene 5465) (Q07869 whole entry, looked up): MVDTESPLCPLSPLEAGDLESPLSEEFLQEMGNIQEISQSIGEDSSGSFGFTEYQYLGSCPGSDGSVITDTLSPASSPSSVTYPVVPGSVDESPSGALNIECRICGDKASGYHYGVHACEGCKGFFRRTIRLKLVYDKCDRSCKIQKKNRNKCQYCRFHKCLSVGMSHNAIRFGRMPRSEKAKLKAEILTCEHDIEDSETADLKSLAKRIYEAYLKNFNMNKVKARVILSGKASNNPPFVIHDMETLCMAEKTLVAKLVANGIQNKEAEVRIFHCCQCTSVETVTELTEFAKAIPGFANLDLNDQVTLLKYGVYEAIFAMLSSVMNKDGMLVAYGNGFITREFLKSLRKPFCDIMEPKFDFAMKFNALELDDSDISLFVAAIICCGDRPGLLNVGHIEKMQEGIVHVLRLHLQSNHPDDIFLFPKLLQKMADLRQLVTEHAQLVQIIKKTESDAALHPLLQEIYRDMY
# Procedure, shortened: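 HepG2, transient MRTU transfection, 24 h treatment. RT-PCR → FAM labelling → capillary electrophoresis. Fit vs DMSO, positive direction.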
# [7] = molecular target: human Peroxisome Proliferator-activated Receptor delta (PPARd), PPARD (gene 5467) (UniProt Q03181); experiment: ATG_PPARd_TRANS: Attagene TRANS-FACTORIAL HepG2 Assay for human Peroxisome Proliferator-activated Receptor delta (PPARd) (AID 2283002; active = hit-call score of the fitted dose curve at least 0.9, where 1 is the maximum)
# Chain of human Peroxisome Proliferator-activated Receptor delta (PPARd), PPARD (gene 5467) (Q03181 whole entry, looked up, the tested form may be a part): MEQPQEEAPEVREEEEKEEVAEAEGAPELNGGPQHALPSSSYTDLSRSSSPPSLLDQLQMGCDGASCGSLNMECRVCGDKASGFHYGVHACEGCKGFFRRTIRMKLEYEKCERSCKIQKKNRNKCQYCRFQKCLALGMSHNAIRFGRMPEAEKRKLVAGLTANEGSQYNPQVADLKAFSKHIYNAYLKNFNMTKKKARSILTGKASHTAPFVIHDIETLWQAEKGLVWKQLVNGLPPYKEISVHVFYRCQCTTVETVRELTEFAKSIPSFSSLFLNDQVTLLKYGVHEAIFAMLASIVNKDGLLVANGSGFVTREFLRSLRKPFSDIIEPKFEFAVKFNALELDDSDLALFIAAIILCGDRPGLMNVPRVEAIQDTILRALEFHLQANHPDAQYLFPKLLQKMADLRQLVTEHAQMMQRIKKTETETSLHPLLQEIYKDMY
# Procedure, shortened: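 Read-out: reporter mRNA induction, quantified by fluorescent RT-PCR products resolved by capillary electrophoresis. Human HepG2 liver cells carried transiently transfected Gal4-UAS reporter constructs with chimeric NR-Gal4 fusions. Cells were dosed for 24 h; DMSO served as baseline.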
# [8] = molecular target: human Retinoic Acid Receptor beta (RARb), RARB (gene 5915) (UniProt P10826); experiment: ATG_RARb_TRANS: Attagene TRANS-FACTORIAL HepG2 Assay for human Retinoic Acid Receptor beta (AID 2283004; active = hit-call score of the fitted dose curve at least 0.9, where 1 is the maximum)
# Chain of human Retinoic Acid Receptor beta (RARb), RARB (gene 5915) (P10826 whole entry, looked up, the tested form may be a part): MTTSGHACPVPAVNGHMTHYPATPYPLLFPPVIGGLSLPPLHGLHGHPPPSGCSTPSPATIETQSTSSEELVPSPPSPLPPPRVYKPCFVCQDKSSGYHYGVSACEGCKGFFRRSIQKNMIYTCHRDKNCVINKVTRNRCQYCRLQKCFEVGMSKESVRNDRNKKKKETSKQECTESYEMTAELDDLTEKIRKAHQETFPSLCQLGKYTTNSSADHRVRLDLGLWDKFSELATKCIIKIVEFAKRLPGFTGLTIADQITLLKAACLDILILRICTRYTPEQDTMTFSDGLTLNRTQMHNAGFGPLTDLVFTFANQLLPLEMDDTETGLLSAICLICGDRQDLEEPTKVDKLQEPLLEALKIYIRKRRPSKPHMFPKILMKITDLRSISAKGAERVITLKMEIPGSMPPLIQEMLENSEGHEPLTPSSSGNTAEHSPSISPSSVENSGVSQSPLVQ
# Procedure, shortened: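 HepG2 cells transiently transfected with multiplexed GAL4-UAS reporter units expressing chimeric NR–Gal4 fusions; 24 h compound exposure. Reporter mRNA quantified by RT-PCR, 6-FAM labelling, HpaI digestion and capillary electrophoresis; gain-of-signal fitted against DMSO baseline.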
# [9] = molecular target: Retinoic acid receptor alpha (Homo sapiens) (UniProt P10276); experiment: ATG_RARa_TRANS: Attagene TRANS-FACTORIAL HepG2 Assay for human Retinoic Acid Receptor alpha (RARa) (AID 2283005; active = hit-call score of the fitted dose curve at least 0.9, where 1 is the maximum)
# Chain of Retinoic acid receptor alpha (Homo sapiens) (P10276 whole entry, looked up, the tested form may be a part): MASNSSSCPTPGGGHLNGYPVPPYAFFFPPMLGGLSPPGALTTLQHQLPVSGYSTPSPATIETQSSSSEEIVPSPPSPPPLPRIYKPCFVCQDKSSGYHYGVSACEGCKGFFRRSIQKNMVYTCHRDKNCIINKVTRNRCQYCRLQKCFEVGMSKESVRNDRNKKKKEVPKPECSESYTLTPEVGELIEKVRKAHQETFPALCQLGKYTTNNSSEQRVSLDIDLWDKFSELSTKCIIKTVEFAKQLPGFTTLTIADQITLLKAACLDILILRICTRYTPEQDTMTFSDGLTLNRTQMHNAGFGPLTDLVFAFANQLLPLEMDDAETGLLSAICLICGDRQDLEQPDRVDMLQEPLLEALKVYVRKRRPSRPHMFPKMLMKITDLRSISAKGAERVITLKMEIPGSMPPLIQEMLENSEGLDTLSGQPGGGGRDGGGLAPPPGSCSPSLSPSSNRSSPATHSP
# Procedure, shortened: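 HepG2 transiently transfected with multiplex GAL4-UAS reporter units including a human RARa–GAL4 chimera; 24 h compound exposure. Reporter mRNA quantified by RT-PCR, 6-FAM labeling and capillary electrophoresis; gain of signal versus DMSO.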
# [10] = molecular target: Peroxisome proliferator-activated receptor gamma (Homo sapiens) (UniProt P37231); experiment: ATG_PPARg_TRANS: Attagene TRANS-FACTORIAL HepG2 Assay for human Peroxisome Proliferator-activated Receptor-gamma (PPARg) (AID 2283007; active = hit-call score of the fitted dose curve at least 0.9, where 1 is the maximum)
# Chain of Peroxisome proliferator-activated receptor gamma (Homo sapiens) (P37231 whole entry, looked up, the tested form may be a part): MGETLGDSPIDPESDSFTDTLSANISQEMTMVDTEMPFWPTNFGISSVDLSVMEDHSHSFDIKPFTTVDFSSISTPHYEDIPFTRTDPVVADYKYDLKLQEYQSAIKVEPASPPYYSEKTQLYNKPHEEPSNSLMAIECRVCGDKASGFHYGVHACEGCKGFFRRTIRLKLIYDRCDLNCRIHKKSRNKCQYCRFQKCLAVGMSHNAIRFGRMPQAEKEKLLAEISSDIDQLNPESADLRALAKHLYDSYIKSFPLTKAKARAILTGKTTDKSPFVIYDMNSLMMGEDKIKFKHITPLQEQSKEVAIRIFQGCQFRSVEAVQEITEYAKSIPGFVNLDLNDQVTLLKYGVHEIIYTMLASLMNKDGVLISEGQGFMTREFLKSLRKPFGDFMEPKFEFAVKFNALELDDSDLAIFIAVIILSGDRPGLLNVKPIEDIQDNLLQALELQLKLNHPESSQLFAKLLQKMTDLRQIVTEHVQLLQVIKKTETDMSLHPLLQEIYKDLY
# Procedure, shortened: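 Chimeric NR-Gal4 transactivation is measured in transiently transfected HepG2 cells by reporter mRNA induction at 24 h. Detection uses RT-PCR with fluorescent labelling and capillary electrophoresis; DMSO defines baseline.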
# [11] = molecular target: Nuclear receptor subfamily 1 group I member 2 (Homo sapiens) (UniProt O75469); experiment: ATG_PXR_TRANS: Attagene TRANS-FACTORIAL HepG2 Assay for human Pregnane X Receptor (PXR) (AID 2283008; active = hit-call score of the fitted dose curve at least 0.9, where 1 is the maximum)
# Chain of Nuclear receptor subfamily 1 group I member 2 (Homo sapiens) (O75469 whole entry, looked up, the tested form may be a part): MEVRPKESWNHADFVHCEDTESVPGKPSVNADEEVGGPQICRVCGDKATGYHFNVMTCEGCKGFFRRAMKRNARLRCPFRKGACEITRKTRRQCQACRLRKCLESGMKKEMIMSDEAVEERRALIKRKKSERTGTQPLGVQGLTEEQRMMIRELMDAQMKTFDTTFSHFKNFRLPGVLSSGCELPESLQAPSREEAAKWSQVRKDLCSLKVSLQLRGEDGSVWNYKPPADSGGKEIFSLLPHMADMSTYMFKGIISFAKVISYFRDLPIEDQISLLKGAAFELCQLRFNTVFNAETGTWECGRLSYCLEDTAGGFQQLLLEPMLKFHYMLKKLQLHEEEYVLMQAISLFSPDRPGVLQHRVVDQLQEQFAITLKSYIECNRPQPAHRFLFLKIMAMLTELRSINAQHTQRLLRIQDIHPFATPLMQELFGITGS
# Procedure, shortened: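 HepG2 transfected (FuGene 6) with GAL4-UAS reporter units + PXR-Gal4 chimera; dosed 24 h. Total RNA → oligo(dT) RT → PCR → 6-FAM primer extension → HpaI cut → CE. Gain-of-signal vs DMSO.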
# [12] = molecular target: human Retinoic Acid Receptor gamma (RARg), RARG (gene 5916) (UniProt P13631); experiment: ATG_RARg_TRANS: Attagene TRANS-FACTORIAL HepG2 Assay for human Retinoic Acid Receptor gamma (RARg) (AID 2283009; active = hit-call score of the fitted dose curve at least 0.9, where 1 is the maximum)
# Chain of human Retinoic Acid Receptor gamma (RARg), RARG (gene 5916) (P13631 whole entry, looked up, the tested form may be a part): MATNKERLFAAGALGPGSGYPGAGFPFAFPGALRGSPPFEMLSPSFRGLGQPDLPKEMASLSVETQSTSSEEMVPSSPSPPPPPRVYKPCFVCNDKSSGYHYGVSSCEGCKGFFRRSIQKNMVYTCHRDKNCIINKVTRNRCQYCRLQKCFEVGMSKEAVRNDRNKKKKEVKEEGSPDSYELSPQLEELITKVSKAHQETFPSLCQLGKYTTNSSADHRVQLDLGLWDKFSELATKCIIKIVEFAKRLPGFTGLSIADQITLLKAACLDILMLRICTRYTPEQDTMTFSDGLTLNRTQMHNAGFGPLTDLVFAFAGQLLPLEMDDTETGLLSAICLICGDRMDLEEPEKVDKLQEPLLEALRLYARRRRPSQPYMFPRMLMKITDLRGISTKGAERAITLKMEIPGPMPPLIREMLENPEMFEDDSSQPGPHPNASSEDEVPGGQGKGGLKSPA
# Procedure, shortened: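 TRANS format measured activity of exogenous NR-GAL4 fusion (RARg) in transfected HepG2 liver cells after 24 h dosing. Induced reporter RNA was detected by RT-PCR/capillary electrophoresis fluorescence, analysed in the positive direction against DMSO.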
# [13] = BSK_3C_TissueFactor: BioMAP Diversity Plus: 3C Assay for Tissue Factor Biomarker Activity (AID 2282997); settings: BioMAP 3C HUVEC, tissue factor biomarker readout; actives raise or lower the signal
# Procedure, shortened: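 Readout: Tissue Factor ELISA. Cells: human primary umbilical vein endothelium. Time: 24 h after dosing. Analysis: bidirectional fit, DMSO baseline.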
# [14] = BSK_3C_VCAM1: BioMAP Diversity Plus: 3C Assay for Vascular cell adhesion molecule 1 (VCAM1) Biomarker Activity (AID 2282999); settings: BioMAP 3C HUVEC, VCAM1 ELISA, cytokine-stimulated; actives raise or lower the signal
# Procedure, shortened: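 HUVEC primary cells, 24 h compound exposure; VCAM-1 by ELISA; gain/loss of signal fitted bidirectionally vs DMSO baseline.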
# [15] = BSK_4H_Eotaxin3: BioMAP Diversity Plus: 4H Assay for Eotaxin 3 Biomarker Activity (AID 2283000); settings: primary human endothelial cells (HUVEC); actives raise or lower the signal;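 as to outcome: CCL26 protein level quantified by ELISA in parallel with SRB cytotoxicity check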
# Procedure, shortened: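 HUVEC, 24 h post-dose, ELISA for Eotaxin-3/CCL26. Gain or loss of signal fitted bidirectionally vs DMSO baseline.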
# [16] = read-out: Intercellular Adhesion Molecule 1 (ICAM1), ICAM1 (gene 3383); experiment: BSK_3C_ICAM1: BioMAP Diversity Plus: 3C Assay for Intercellular Adhesion Molecule 1 (ICAM1) Biomarker Activity (AID 2283003); settings: primary human endothelial cells (HUVEC); actives raise or lower the signal
# Procedure, shortened: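 Chemicals are dosed onto primary human umbilical vein endothelium (3C system). After 24 h, ICAM-1 is measured by ELISA, and responses are fitted bidirectionally relative to DMSO.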
# [17] = BSK_3C_Proliferation: Cell Proliferation Assessment in the BioMAP Diversity Plus: 3C Assay (AID 2283006); settings: primary human endothelial cells (HUVEC);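 as to AC50: potency may reflect either rise or fall in cell number versus DMSO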
# Procedure, shortened: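 Cells (human umbilical vein endothelial, sub-confluent) receive test chemical; after 48 h they are fixed in 10% trichloroacetic acid, stained with 0.1% SRB and read at 560 nm. Activity is referenced to DMSO, fitting increases and decreases.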
# [18] = molecular target: human RAR-related Orphan Receptor beta (RORb), RORB (gene 6096) (UniProt Q92753); experiment: ATG_RORb_TRANS: Attagene TRANS-FACTORIAL HepG2 Assay for human RAR-related Orphan Receptor beta (RORb) (AID 2283010; active = hit-call score of the fitted dose curve at least 0.9, where 1 is the maximum)
# Chain of human RAR-related Orphan Receptor beta (RORb), RORB (gene 6096) (Q92753 whole entry, looked up, the tested form may be a part): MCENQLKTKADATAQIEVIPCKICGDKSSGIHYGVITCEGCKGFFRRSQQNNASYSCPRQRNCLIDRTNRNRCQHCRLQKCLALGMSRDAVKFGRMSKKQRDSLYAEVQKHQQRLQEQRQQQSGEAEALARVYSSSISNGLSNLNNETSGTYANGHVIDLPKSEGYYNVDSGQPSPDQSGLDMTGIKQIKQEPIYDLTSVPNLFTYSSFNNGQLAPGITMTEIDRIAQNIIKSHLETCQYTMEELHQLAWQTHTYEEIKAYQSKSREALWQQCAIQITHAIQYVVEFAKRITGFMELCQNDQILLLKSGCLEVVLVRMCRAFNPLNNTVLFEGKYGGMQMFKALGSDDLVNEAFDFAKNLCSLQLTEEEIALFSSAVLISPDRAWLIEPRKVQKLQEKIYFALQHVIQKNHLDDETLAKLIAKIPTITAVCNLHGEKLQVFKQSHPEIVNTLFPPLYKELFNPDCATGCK
# Procedure, shortened: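 Transfect HepG2 with multiple GAL4-UAS reporter transcription units; dose chemicals for 24 h; isolate RNA, reverse-transcribe and PCR-amplify reporter sequences; label, digest and resolve fragments by capillary electrophoresis; fit increases relative to DMSO.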
# [19] = molecular target: Myc proto-oncogene protein (Homo sapiens) (UniProt P01106); experiment: ATG_Myc_CIS: Attagene CIS-FACTORIAL HepG2 Assay for human Myelocytomatosis (Myc) Proto-Oncogene Transcription Factor (AID 2282990); settings: HepG2, Attagene cis-reporter transcription factor activity; actives raise or lower the signal
# Chain of Myc proto-oncogene protein (Homo sapiens) (P01106 whole entry, looked up, the tested form may be a part): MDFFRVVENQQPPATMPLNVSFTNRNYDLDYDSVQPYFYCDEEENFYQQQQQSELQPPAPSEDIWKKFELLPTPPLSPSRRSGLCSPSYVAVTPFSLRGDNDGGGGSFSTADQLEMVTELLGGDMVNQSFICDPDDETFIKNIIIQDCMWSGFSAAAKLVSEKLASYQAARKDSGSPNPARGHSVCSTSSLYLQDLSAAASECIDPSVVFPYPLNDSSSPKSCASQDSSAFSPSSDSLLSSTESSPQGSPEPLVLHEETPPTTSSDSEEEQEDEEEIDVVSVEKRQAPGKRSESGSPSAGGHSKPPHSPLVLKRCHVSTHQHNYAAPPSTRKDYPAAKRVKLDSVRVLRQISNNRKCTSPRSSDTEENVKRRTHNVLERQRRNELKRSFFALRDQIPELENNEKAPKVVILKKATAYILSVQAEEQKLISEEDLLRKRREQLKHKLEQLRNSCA
# Procedure, shortened: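 Read-out: fluorescent reporter mRNA fragments resolved by capillary electrophoresis after RT-PCR. Human HepG2 liver cells carried transfected cis-element reporter units and were dosed for 24 h. Gain or loss of signal fitted relative to DMSO baseline.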
smiles,measurement,setting,value
C[Si]1(C)O[Si](C)(C)O[Si](C)(C)O1,outcome,[1],inactive
same,outcome,[2],inactive
same,outcome,[3],inactive
same,outcome,[4],inactive
same,outcome,[5],inactive
same,outcome,[6],inactive
same,outcome,[7],inactive
same,outcome,[8],inactive
same,outcome,[9],inactive
same,outcome,[10],inactive
same,outcome,[11],inactive
same,outcome,[12],inactive
C=C(C)C(=O)OCCOCCOCCOCCOC(=O)C(=C)C,outcome,[1],inactive
same,AC50,[3],69.7 µM (active)
same,outcome,[4],inactive
same,outcome,[5],inactive
same,outcome,[13],inactive
same,outcome,[14],inactive
same,outcome,[15],inactive
same,outcome,[6],inactive
same,outcome,[7],inactive
same,outcome,[16],inactive
same,outcome,[17],inactive
same,outcome,[11],inactive
CC(C)(C)c1ccc(C(=O)O)cc1,outcome,[1],inactive
same,outcome,[3],inactive
same,outcome,[4],inactive
same,outcome,[5],inactive
same,outcome,[10],inactive
same,outcome,[11],inactive
CCCCCC(C)=O,outcome,[1],inactive
same,outcome,[3],inactive
same,outcome,[4],inactive
same,outcome,[5],inactive
same,outcome,[10],inactive
same,outcome,[11],inactive
CC(=O)c1c(C)c([N+](=O)[O-])c(C(C)(C)C)c([N+](=O)[O-])c1C,outcome,[1],inactive
same,outcome,[2],inactive
same,outcome,[3],inactive
same,outcome,[5],inactive
same,outcome,[13],inactive
same,outcome,[14],inactive
same,outcome,[15],inactive
same,outcome,[7],inactive
same,outcome,[16],inactive
same,outcome,[8],inactive
same,outcome,[9],inactive
same,outcome,[17],inactive
same,outcome,[10],inactive
same,AC50,[11],1.84 µM (active)
same,outcome,[12],inactive
CC(=O)OCCCc1ccccc1,outcome,[1],inactive
same,outcome,[2],inactive
same,outcome,[3],inactive
same,outcome,[5],inactive
same,outcome,[9],inactive
same,outcome,[11],inactive
same,outcome,[12],inactive
CCCCC(CC)COC(=O)c1ccc(O)cc1 (stereo not given),outcome,[1],inactive
same,outcome,[2],inactive
same,outcome,[3],inactive
same,outcome,[4],inactive
same,outcome,[5],inactive
same,outcome,[6],inactive
same,outcome,[7],inactive
same,outcome,[9],inactive
same,AC50,[11],20.7 µM (active)
same,outcome,[18],inactive
Cc1ccc(S(N)(=O)=O)cc1,outcome,[1],inactive
same,outcome,[2],inactive
same,outcome,[3],inactive
same,outcome,[4],inactive
same,outcome,[5],inactive
same,outcome,[6],inactive
same,outcome,[8],inactive
same,outcome,[9],inactive
same,outcome,[11],inactive
same,outcome,[12],inactive
CCC(=O)O[C@@H]1C[C@H]2CC[C@]1(C)C2(C)C,outcome,[1],inactive
same,outcome,[2],inactive
same,outcome,[3],inactive
same,outcome,[4],inactive
same,outcome,[5],inactive
same,outcome,[8],inactive
same,outcome,[9],inactive
same,outcome,[11],inactive
same,outcome,[12],inactive
ClC(c1ccccc1)(c1ccccc1)c1ccccc1,outcome,[1],inactive
same,outcome,[2],inactive
same,outcome,[3],inactive
same,outcome,[5],inactive
same,outcome,[8],inactive
same,AC50,[11],2.2 µM (active)
same,outcome,[12],inactive
CC(=O)O[C@@H]1C[C@@H]2CC[C@@]1(C)C2(C)C,outcome,[1],inactive
same,outcome,[2],inactive
same,outcome,[3],inactive
same,outcome,[4],inactive
same,outcome,[5],inactive
same,outcome,[6],inactive
same,outcome,[9],inactive
same,outcome,[11],inactive
same,outcome,[12],inactive
COCCc1ccc(OCC(O)CNC(C)C)cc1 (stereo not given),outcome,[1],inactive
same,outcome,[2],inactive
same,outcome,[3],inactive
same,outcome,[4],inactive
same,outcome,[5],inactive
same,outcome,[7],inactive
same,outcome,[9],inactive
same,outcome,[10],inactive
same,outcome,[11],inactive
O=C(O)CCCCCCCCC(=O)O,outcome,[1],inactive
same,outcome,[2],inactive
same,outcome,[3],inactive
same,outcome,[4],inactive
same,outcome,[5],inactive
O=C1OC2(c3ccccc31)c1ccc(O)c(Br)c1Oc1c2ccc(O)c1Br,outcome,[19],inactive
same,outcome,[2],inactive
same,outcome,[3],inactive
same,outcome,[4],inactive
same,outcome,[5],inactive
same,AC50,[13],31.9 µM (active)
same,AC50,[14],20 µM (active)
same,AC50,[15],28.9 µM (active)
same,outcome,[6],inactive
same,outcome,[7],inactive
same,outcome,[16],inactive
same,outcome,[9],inactive
same,AC50,[17],9.61 µM (active)
same,outcome,[10],inactive
same,AC50,[11],57 µM (active)
same,outcome,[12],inactive
same,outcome,[18],inactive
COc1ccc(CCC(C)=O)cc1,outcome,[1],inactive
same,outcome,[2],inactive
same,outcome,[3],inactive
same,outcome,[5],inactive
same,outcome,[6],inactive
same,outcome,[10],inactive
same,outcome,[11],inactive
same,outcome,[18],inactive
COc1cc(C(C)C)ccc1C,outcome,[1],inactive
same,outcome,[2],inactive
same,outcome,[3],inactive
same,outcome,[5],inactive
same,outcome,[7],inactive
same,outcome,[8],inactive
same,outcome,[9],inactive
same,outcome,[12],inactive
